The results in this text go back to PubChem BioAssay (NCI).

About 83,000 compounds went through this panel and 20% of them were active in at least one assay; those are over-represented in the sample as a whole.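 For each line, cells grew in 96-well plates with the test compound present at a single concentration for 48 hours.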 Values without a mark were called inactive. Calls of active or inactive are those of the source. Rule for the calls: active = growth percent below 10; inactive = the rest.

Common to all, as to assay: NCI-60 one-dose screen, 48 h (100 = growth as untreated, 0 = no growth, -100 = all killed)
What all share (settings): 10 µM unless noted

In experiment [1] the test system is NCI-H23 lung.
Experiment [2] deals with NCI-H226 lung.
The test system of experiment [3] is NCI-H322M lung.
Experiment [4] concerns NCI-H460 lung.
Experiment [5] deals with HOP-92 NSCLC.
Experiment [6] has as its system NCI-H522 lung.
In experiment [7] the test system is A549/ATCC NSCLC.
Experiment [8] has as its system 786-0 renal.
Experiment [9] deals with COLO 205 colon.
The subject of experiment [10] is HOP-62 NSCLC.

For `O=C(Nc1ccc(NCCN2CCOCC2)nc1)c1ccc([N+](=O)[O-])cc1`, the growth was 100% in experiment [1]; 109% in experiment [2]; 107% in [3]; 110% in [4]; 103% in experiment [5]; 95.2% in experiment [6]. In addition, the growth in [7] was 98.3%; in experiment [8], 104%; in experiment [9], 110%.

With `O=C1NN(C(=O)c2ccc(Cl)cc2)C(c2ccccc2)=N/C1=C\c1ccc(F)cc1`, the growth was 84% in experiment [1]; 92.1% in experiment [2]; 89.7% in experiment [3]; 94.6% in experiment [4]; 83.5% in [5]; 96.5% in experiment [6]. Besides, the values for the growth in experiment [7], in [8] and in experiment [9] were 87.5%, 76.5% and 109%, respectively.

In the case of `CCCCNC(=O)Oc1ccc(/C(=C(\C)c2ccccc2)c2ccc(OCCN(CC)CC)cc2)cc1`, the growth was 77.5% in experiment [1]; 85.4% in experiment [2]; 86.3% in experiment [3]; 56.1% in experiment [4]; 43.3% in [5]; 53.4% in [6]. Also, the growth in experiment [7] is 62.2%; in experiment [8], 67.3%; in experiment [9], 58.5%.

For the compound `COc1cc(-c2nn(-c3cccc(NC(=O)Nc4ccc(Cl)c(Cl)c4)c3)cc2-c2ccncc2)ccc1Cl`, the growth in experiment [1] was 1.67% (active); in experiment [2], 9.61% (active); in experiment [3], 38.8%; in experiment [4] it was 2.32% (active); in [5], -34.3% (active); in [6], -14.7% (active). The figures for the growth in [7], in experiment [8] and in [9] were -5.88% (active), 15.3% and -80.4% (active), respectively.

In the case of `c1coc(CNc2ccnc(Nc3ccc(OCCN4CCCCC4)cc3)n2)c1`, the growth in experiment [1] was 86.7%; in [2], 68.1%; in experiment [3] it was 101%; in experiment [4], 89.2%; in [5], 69.5%; in experiment [6], 85.3%. The values for the growth in [7], in experiment [8] and in [9] were 92.5%, 94.9% and 89.5%, respectively.

As for `N=C(N)c1ccc(-c2ccc(-c3ccc(-c4cccs4)s3)s2)cc1`, the growth was 98.8% in experiment [1]; 93.4% in experiment [2]; 43% in [3]; 21.7% in experiment [4]; 54.6% in experiment [5]; 100% in experiment [6]. For the same compound, the growth was 14% in experiment [7], 89.9% in [8] and 102% in experiment [9].

For the compound `COc1cc(-c2nn(-c3cccc(NC(=O)Nc4cccc(C(F)(F)F)c4)c3)cc2-c2ccncc2)ccc1Cl`, the growth in experiment [1] is -12.4% (active); in experiment [2], 4.3% (active); in experiment [3] it was 21.7%; in experiment [4], -7.91% (active); in experiment [5] it was -33.6% (active); in experiment [6], -30.8% (active). For the same compound, the growth was -14% (active) in [7], -15% (active) in experiment [8] and -88.9% (active) in [9].

Turning to `COc1cc(-c2nc(-c3nc4ccc(Cl)cc4[nH]3)cc3c2[nH]c2ccccc23)cc(OC)c1OC`, the growth was 71.5% in experiment [1]; 73.2% in experiment [2]; 82.9% in [3]; 73.8% in experiment [4]; 51.8% in experiment [5]; 39.7% in [6]. Moreover, the growth in [7] is 59.2%; in [8], 81%; in experiment [9], 84.6%.

Take `C=C1CCC2C(C)(CO)C(O)CCC2(C)C1CC(NCc1ccccc1)C1=CCOC1=O` (stereo not given): the growth in experiment [1] was 98.9%; in experiment [2], 100%; in experiment [3], 103%; in experiment [4], 102%; in experiment [5], 99.8%; in experiment [6], 89.9%. Besides, the growth in [7] was 99.9%; in experiment [8], 96.3%; in experiment [9], 103%.

`CC(C)(C)n1cc(-c2ccnc(NCCNS(=O)(=O)c3ccc(C(F)(F)F)cc3)c2)c(-c2cccc(O)c2)n1`: the growth in [1] is 55.8%; in experiment [2], 67.2%; in experiment [3] it was 74.9%; in [4] it was 21.2%; in [5], 35.4%; in experiment [6], 49%. The growth in [7] is 41.1%; in experiment [8], 33.9%; in [9] it was -33.8% (active).

As for `COc1ccc(-c2nc3sccn3c2/C=C/C(=O)c2cc(F)cc(F)c2)cc1`, the growth is 76.3% in experiment [1]; 80.5% in experiment [2]; 123% in experiment [3]; 88.4% in experiment [4]; 18.6% in [5]; 48.6% in experiment [6]. The growth in experiment [7] was 89.3%; in experiment [8], 89.1%; in experiment [9], 68.3%.

For `COc1ccc(/C=C\c2cc(OC)c(OC)c(OC)c2)cc1OC(=O)c1cccc(Cn2cc(CCOC(=O)c3cccc(Cn4nnc5c4C(=O)c4ccccc4C5=O)c3)nn2)c1`, the growth is 33.1% in experiment [1]; 58.4% in [2]; 50.5% in experiment [3]; 14.9% in experiment [10]; 5.39% (active) in experiment [4]; 52.6% in [5]. Moreover, the growth in [6] was 6.06% (active); in experiment [7] it was 17.3%; in [9], -25.2% (active).

For the compound `C=C(C)[C@@H]1CC[C@]2(C(=O)N3CCNCC3)CC[C@]3(C)[C@H](CC[C@@H]4[C@@]5(C)C/C(=C/c6ccncc6)C(=O)C(C)(C)[C@@H]5CC[C@]43C)[C@@H]12`, the growth is 103% in [1]; 95.7% in experiment [2]; 110% in [3]; 107% in experiment [4]; 95.8% in experiment [5]; 96.8% in experiment [6]. The growth is 102% in experiment [7], 108% in experiment [8] and 113% in experiment [9].

In the case of `O=C(NNC(=O)N1c2ccccc2C=Cc2ccccc21)c1ccc2ccccc2c1`, the growth in experiment [1] was 98.4%; in experiment [2], 95.5%; in [10] it was 99.1%; in [4], 100%; in experiment [5] it was 81.4%; in experiment [6], 85.9%. In addition, the figures for the growth in experiment [7] and in experiment [8] were 95.7% and 96.1%, respectively.

Take `O=C(NCc1cn(Cc2cccc(Oc3ccccc3)c2)nn1)c1cccnc1Nc1ccc(F)cc1`: the growth is 69.4% in experiment [1]; 88.5% in experiment [2]; 77.4% in [3]; 34.4% in experiment [4]; 114% in experiment [5]; 31.3% in [6]. In addition, the results for the growth in [7], in experiment [8] and in experiment [9] were 59.5%, 69.8% and 70.7%, respectively.

Consider `CCN1CCN(c2nc(NNC(=O)c3ccccc3)nc(N3CCN(C(c4ccccc4)c4ccccc4)CC3)n2)CC1`, for which the growth in experiment [1] is 67.5%; in [2], 73%; in [3], 90.3%; in experiment [4], 3.33% (active); in experiment [5], 59.3%; in experiment [6], 65.8%. Besides, the growth in [7] was 54.2%; in experiment [8], 66.4%; in experiment [9] it was -57% (active).

Turning to `COC(=O)c1cc(=O)nc(N/N=C/c2ccco2)s1`, the growth was 106% in experiment [1]; 97.8% in experiment [2]; 96.2% in experiment [3]; 106% in experiment [4]; 85.7% in experiment [5]; 103% in experiment [6]. Also, the growth is 107% in experiment [7], 114% in experiment [8] and 116% in experiment [9].

Turning to `COc1ccc2c(c1)[nH]c(=O)c1c3cc(OC)ccc3cn21`, the growth is 41.4% in [1]; 30.1% in experiment [2]; 33.6% in [3]; -33% (active) in [4]; 45.1% in [5]; 13% in experiment [6]. For the same compound, the figures for the growth in [7], in experiment [8] and in [9] were -2.59% (active), 28.7% and -14.1% (active), respectively.

`Cc1ccc2nc(Cl)cc(=O)n2c1`: the growth in experiment [1] was 107%; in [2], 108%; in experiment [3], 116%; in experiment [4], 113%; in experiment [5] it was 104%; in [6] it was 116%. The growth in experiment [7] is 113%; in experiment [8], 100%; in experiment [9], 108%.
